Reference: the antibiotic and cytotoxicity screens of Wong et al. (2023)
The campaign covered roughly 39,000 compounds. About 1,500 (3.8%) were called active. The full list was thinned out, with actives kept by preference.

What follows are compounds tested on HSkMC (human skeletal muscle cells) (assay: cytotoxicity call (relative viability < 0.9)). Settings: 10 µM.
With `C[C@@H]1CN([C@H](C)CO)C(=O)Cc2cc(NC(=O)Nc3cccc4ccccc34)ccc2O[C@H]1CN(C)CC1CCCCC1` the cytotoxicity call was “inactive”. With `CC(C)(O)c1ccccc1CCC(SCC1(CC(=O)[O-])CC1)c1cccc(C=Cc2ccc3ccc(Cl)cc3n2)c1.[Na+]` (stereo not drawn) the cytotoxicity call was “inactive”. With `C[C@@H]1CN([C@@H](C)CO)C(=O)c2cc(NC(=O)c3ccccc3)ccc2O[C@@H](C)CCCCO[C@H]1CN(C)CC1CCCCC1` the cytotoxicity call was “inactive”. For `C[C@@H]1CN([C@@H](C)CO)C(=O)Cc2cc(NC(=O)Nc3ccc(C(F)(F)F)cc3)ccc2O[C@@H]1CN(C)CC1CCCCC1`, the cytotoxicity call was “inactive”. With `C[C@H](CO)N1C[C@H](C)[C@H](CN(C)S(=O)(=O)c2ccc(C(F)(F)F)cc2)OCc2ccccc2-c2ccccc2C1=O` the cytotoxicity call was “inactive”. With `C[C@H]1CN([C@@H](C)CO)C(=O)Cc2cc(NC(=O)C3CC3)ccc2O[C@H]1CN(C)S(=O)(=O)c1ccc(F)cc1` the cytotoxicity call was “inactive”. With `C[C@@H]1CN([C@H](C)CO)C(=O)c2cccc(NC(=O)CCCCCC(=O)Nc3ccccc3N)c2O[C@H]1CN(C)C(=O)Nc1ccccc1` the cytotoxicity call was “inactive”. With `CCOc1ccc2nc(C34CC5CC(CC(C5)C3)C4)ccc2c1` the cytotoxicity call was “inactive”. With `C[C@@H]1CN([C@H](C)CO)C(=O)Cc2cc(NC(=O)Nc3cccc4ccccc34)ccc2O[C@H]1CN(C)Cc1ccc(-c2ccccc2)cc1` the cytotoxicity call was “inactive”. For `C[C@H](CO)N1C[C@H](C)[C@@H](CN(C)Cc2ccc3c(c2)OCO3)Oc2c(NC(=O)Nc3ccc(C(F)(F)F)cc3)cccc2C1=O`, the cytotoxicity call was “active”. In the case of `CC(C)(C)OC(=O)N1CC[C@H](c2cn(-c3ccc(C(F)(F)F)cc3)nn2)[C@@H]1C(=O)Nc1cccc2cccnc12`, the cytotoxicity call is reported as “inactive”. In the case of `CCC[C@@H]1C[C@@H](C(=O)N[C@H]([C@H]2O[C@H](SC)[C@H](O)[C@@H](O)[C@H]2O)[C@@H](C)Cl)N(C)C1`, the cytotoxicity call is reported as “inactive”. For `Cc1cc(C)c(C)c(C(=O)O)c1C`, the cytotoxicity call was “inactive”. With `C[C@@H]1CCCCO[C@H](CN(C)Cc2ccc(C(=O)O)cc2)[C@@H](C)CN([C@H](C)CO)C(=O)c2cc(NC(=O)Nc3ccc4c(c3)OCO4)ccc2O1` the cytotoxicity call was “inactive”. In the case of `COc1ccc(S(=O)(=O)N(C)C[C@H]2Oc3c(NC(=O)c4cc(C)nn4C)cccc3C(=O)N([C@H](C)CO)C[C@@H]2C)cc1`, the cytotoxicity call is reported as “inactive”. `COc1ccc(S(=O)(=O)Nc2ccc3c(c2)CC(=O)N([C@@H](C)CO)C[C@@H](C)[C@@H](CN(C)Cc2ccc(Cl)c(Cl)c2)O3)cc1` was tested, and the cytotoxicity call was “active”. With `C[C@@H]1CN([C@@H](C)CO)C(=O)c2ccccc2-c2ccccc2CO[C@@H]1CN(C)C(=O)Nc1ccc(F)cc1` the cytotoxicity call was “inactive”. With `Cc1ccc(S(=O)(=O)Nc2ccc3c(c2)C(=O)N([C@H](C)CO)C[C@H](C)[C@H](CN(C)Cc2ccncc2)OCCCC[C@H](C)O3)cc1` the cytotoxicity call was “inactive”. For `CO[C@H](C(=O)N(C)C[C@H]1OCc2ccccc2-c2c(n(C)c3ccccc23)C(=O)N([C@@H](C)CO)C[C@H]1C)c1ccccc1`, the cytotoxicity call was “inactive”. In the case of `Cn1cc(-c2[nH]c3cc(NC(=O)[C@H](N)C4CCCCC4)cc4c3c2C=NNC4=O)cn1`, the cytotoxicity call is reported as “active”. With `COc1cccc2c1C(=O)c1c(O)c3c(c(O)c1C2=O)C[C@@](O)(C(C)=O)C[C@@H]3O[C@H]1C[C@H](N)[C@H](O)[C@H](C)O1` the cytotoxicity call was “active”. `C[C@@H]1CN([C@H](C)CO)C(=O)c2cc(NS(=O)(=O)c3ccc(Cl)cc3)ccc2O[C@H]1CN(C)Cc1ccc(C(F)(F)F)cc1` was tested, and the cytotoxicity call was “inactive”. For `C[C@H](CO)N1C[C@H](C)[C@H](CN(C)Cc2cccc(C(F)(F)F)c2)Oc2ncc(-c3cccc(C(F)(F)F)c3)cc2C1=O`, the cytotoxicity call was “active”. With `C[C@H]1CN([C@@H](C)CO)C(=O)CCCn2nncc2CO[C@H]1CN(C)S(=O)(=O)c1cn(C)cn1` the cytotoxicity call was “inactive”. `COc1ccc2c3c([nH]c2c1)[C@H](CO)N(CC1CCCCC1)C[C@]13CCN(CC1)C(=O)NC1CCCC1` was tested, and the cytotoxicity call was “active”. `CN(C)C(=O)c1cccc(-c2ccc3n(c2=O)C[C@H]2[C@H](CO)[C@@H](C(=O)NCC4CC4)N[C@@H]32)c1` was tested, and the cytotoxicity call was “inactive”. For `CC(C)(C)C(=O)N1CCNCC1`, the cytotoxicity call was “inactive”. In the case of `C[C@@H]1CN([C@H](C)CO)C(=O)c2cc(NC(=O)c3ccccc3)ccc2O[C@@H](C)CCCCO[C@H]1CN(C)Cc1ccc(Cl)c(Cl)c1`, the cytotoxicity call is reported as “inactive”. With `O=C(C[C@@H]1C[C@@H]2c3cc(NS(=O)(=O)c4ccc(F)cc4)ccc3O[C@@H]2[C@H](CO)O1)NCCN1CCCCC1` the cytotoxicity call was “inactive”. In the case of `C[C@H](CO)N1C[C@H](C)[C@@H](CN(C)C(=O)Nc2cccc3ccccc23)Oc2c(NS(=O)(=O)c3ccc(F)cc3)cccc2C1=O`, the cytotoxicity call is reported as “inactive”. In the case of `Cc1noc(C)c1S(=O)(=O)Nc1ccc2c(c1)C(=O)N([C@@H](C)CO)C[C@H](C)[C@@H](CN(C)Cc1ccc(Cl)c(Cl)c1)OCCCC[C@H](C)O2`, the cytotoxicity call is reported as “inactive”. With `COC(=O)CNC(=O)c1ccccc1` the cytotoxicity call was “inactive”. For `CN(C)C(=O)c1cccc(-c2cccc(-c3nc(C(=O)NC4CCCCC4)cc4c3[C@@H](CCO)N([S@](=O)C(C)(C)C)C4)c2)c1`, the cytotoxicity call was “inactive”. In the case of `C[C@H](CO)N1C[C@H](C)[C@@H](CN(C)S(=O)(=O)c2ccc(Oc3ccccc3)cc2)OCc2cnnn2CCCC1=O`, the cytotoxicity call is reported as “inactive”. `OCCN1CCOCC1` was tested, and the cytotoxicity call was “inactive”. `COc1ccc(-c2cnc3c(c2)C(=O)N([C@@H](C)CO)C[C@@H](C)[C@@H](CN(C)C(=O)Cc2cccnc2)O3)cc1` was tested, and the cytotoxicity call was “inactive”. With `O=C(NO)c1cccc(C(=O)N/N=C/[C@@H](O)[C@@H](O)[C@H](O)[C@H](O)CO)c1` the cytotoxicity call was “inactive”. `Cn1cnc(S(=O)(=O)N2C[C@H](O)COC[C@@H]3O[C@@H](CC(=O)NCc4cccc(F)c4)CC[C@H]32)c1` was tested, and the cytotoxicity call was “inactive”. `C[C@@H]1CCCCO[C@H](CN(C)Cc2ccc(Cl)c(Cl)c2)[C@@H](C)CN([C@H](C)CO)C(=O)c2cc(NC(=O)Nc3ccc(F)cc3)ccc2O1` was tested, and the cytotoxicity call was “inactive”. In the case of `CC(C)c1ccccc1Cc1cc(C(=O)Nc2ccc(S(=O)(=O)c3ccccc3C(C)(C)C)cc2)c(O)c(O)c1O`, the cytotoxicity call is reported as “active”. With `Cc1noc(C)c1S(=O)(=O)Nc1ccc2c(c1)C(=O)N([C@H](C)CO)C[C@H](C)[C@@H](CN(C)Cc1ccc(C(F)(F)F)cc1)OCCCC[C@@H](C)O2` the cytotoxicity call was “inactive”. `C[C@@H]1CCCCO[C@@H](CN(C)C(=O)Nc2cccc3ccccc23)[C@H](C)CN([C@H](C)CO)C(=O)c2cc(NS(=O)(=O)c3ccc(F)cc3)ccc2O1` was tested, and the cytotoxicity call was “active”. For `O=C(C[C@@H]1CC[C@@H]2[C@H](COC[C@H](O)CN2S(=O)(=O)c2cccc(F)c2)O1)NCCCN1CCOCC1`, the cytotoxicity call was “inactive”. With `C[C@H](CO)N1C[C@H](C)[C@H](CN(C)C(=O)Nc2cccc3ccccc23)Oc2c(NS(=O)(=O)c3ccc(Cl)cc3)cccc2C1=O` the cytotoxicity call was “inactive”. `C[C@@H]1CCCCO[C@H](CN(C)Cc2ccc(Cl)c(Cl)c2)[C@H](C)CN([C@@H](C)CO)C(=O)c2cc(NS(=O)(=O)c3ccccc3)ccc2O1` was tested, and the cytotoxicity call was “active”. For `O=C(C[C@H]1CC[C@@H](NS(=O)(=O)c2ccc(F)cc2)[C@H](CO)O1)N1CCC(Cc2ccccc2)CC1`, the cytotoxicity call was “inactive”. In the case of `C[C@@H]1CN([C@H](C)CO)C(=O)Cc2cc(NC(=O)Nc3cccc4ccccc34)ccc2O[C@@H]1CN(C)S(=O)(=O)c1ccc(F)cc1`, the cytotoxicity call is reported as “inactive”. `COc1ccc(CN(C)C[C@@H]2OCCCC[C@H](C)Oc3ccc(NC(=O)C4CCCCC4)cc3C(=O)N([C@@H](C)CO)C[C@@H]2C)cc1` was tested, and the cytotoxicity call was “inactive”. `C[C@@H]1CN([C@@H](C)CO)C(=O)c2cc(NC(=O)C3CC3)ccc2O[C@@H]1CN(C)S(=O)(=O)c1ccc(F)cc1` was tested, and the cytotoxicity call was “inactive”. In the case of `C[C@@H]1CN([C@H](C)CO)C(=O)c2cc(/C=C/c3ccccc3)cnc2O[C@H]1CN(C)C(=O)c1cnccn1`, the cytotoxicity call is reported as “inactive”. `CC(C)NC(=O)N(C)C[C@@H]1Oc2ccc(NC(=O)Cc3ccccc3)cc2C(=O)N([C@@H](C)CO)C[C@H]1C` was tested, and the cytotoxicity call was “inactive”. With `C[C@H](CO)N1C[C@H](C)[C@H](CN(C)S(=O)(=O)c2cn(C)cn2)Oc2ccc(NC(=O)CCCCCC(=O)Nc3ccccc3N)cc2C1=O` the cytotoxicity call was “inactive”. With `Cc1cc(C(=O)Nc2cccc3c2O[C@@H](CN(C)S(=O)(=O)c2cccs2)[C@H](C)CN([C@H](C)CO)C3=O)n(C)n1` the cytotoxicity call was “inactive”. In the case of `C[C@H](CO)N1C[C@H](C)[C@@H](CN(C)Cc2ccc(Oc3ccccc3)cc2)Oc2c(NC(=O)C3CC3)cccc2C1=O`, the cytotoxicity call is reported as “inactive”. `C[C@@H]1CCN(C(=O)[C@H](CCCNC(=N)N)NS(=O)(=O)c2cccc3c2NC[C@H](C)C3)[C@@H](C(=O)O)C1` was tested, and the cytotoxicity call was “inactive”. In the case of `Nc1ccc(S(N)(=O)=O)cc1`, the cytotoxicity call is reported as “inactive”. For `CC(C)(Sc1cc(C(C)(C)C)c(O)c(C(C)(C)C)c1)Sc1cc(C(C)(C)C)c(OC(=O)CCC(=O)O)c(C(C)(C)C)c1`, the cytotoxicity call was “active”. In the case of `C[C@@H]1CN([C@H](C)CO)C(=O)Cc2cc(NS(=O)(=O)c3ccc(F)cc3)ccc2O[C@H]1CN(C)Cc1ccc(-c2ccccc2)cc1`, the cytotoxicity call is reported as “active”. With `CNC[C@H]1Oc2c(NS(=O)(=O)c3cn(C)cn3)cccc2C(=O)N([C@H](C)CO)C[C@H]1C` the cytotoxicity call was “inactive”. `COC1=CC(=O)c2ccccc2C1=O` was tested, and the cytotoxicity call was “inactive”. With `Cc1noc(C)c1NC(=O)Nc1ccc2c(c1)CC(=O)N([C@H](C)CO)C[C@@H](C)[C@@H](CN(C)S(=O)(=O)c1cn(C)cn1)O2` the cytotoxicity call was “inactive”. With `O=C(O)c1ccccc1-c1c2cc(I)c(=O)c(I)c-2oc2c(I)c(O)c(I)cc12` the cytotoxicity call was “active”. `C[C@@H]1CN([C@@H](C)CO)C(=O)c2cc(NC(=O)CCCN(C)C)ccc2O[C@@H](C)CCCCO[C@H]1CN(C)CC1CCCCC1` was tested, and the cytotoxicity call was “inactive”.
